Results on 15 compounds are retold here after PubChem BioAssay (NCI).

What all share (assay): NCI-60 one-dose screen, 48 h (100 = growth as untreated, 0 = no growth, -100 = all killed)
Common to all, as to conditions: 10 µM unless noted

Assay [1] concerns T-47D breast.
Assay [2] deals with BT-549 breast.
The subject of assay [3] is MDA-MB-435 melanoma.
Assay [4] deals with SW-620 colon.
The subject of assay [5] is MCF7 breast.
For assay [6], the system named is HCT-116 colon.
Assay [7] concerns HCC-2998 colon.
For assay [8], the system named is KM12 colon.

About 83,000 compounds went through this panel and 20% of them were active in at least one assay; those are over-represented in the sample as a whole.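 The endpoint reported here, percent growth, reads 100 for growth as untreated, 0 for no net growth and -100 for all cells dead.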 Unmarked numbers belong to inactive results. Calls of active or inactive are those of the source. How the source made its calls: active means growth percent below 10; inactive means the rest.

Regarding `C/C(C=O)=C\c1ccc2c(c1)OCO2`, the growth in assay [1] is 117%; in assay [2], 114%; in assay [3] it was 107%; in assay [4] it was 118%; in assay [5], 102%; in assay [6], 108%. The growth in assay [7] was 108%; in assay [8], 110%.

On to `C=CCn1c(SCC(=O)Nc2ccc(C(=O)/C=C/c3cc(OC)c(OC)c(OC)c3)cc2)nnc1-c1cc(-c2ccc(OC)cc2)nc2ccccc12`, for which the growth was 84.9% in assay [1]; 90.1% in assay [2]; 100% in assay [3]; 90.8% in assay [4]; 64.4% in assay [5]; 67.8% in assay [6]. Also, the values for the growth in assay [7] and in assay [8] were 107% and 94%, respectively.

Regarding `COc1cc(/C=N/Nc2ccccc2F)cc(OC)c1OC`, the growth in assay [1] was 67.7%; in assay [2], 96%; in assay [3], 94.3%; in assay [4], 93.6%; in assay [5], 78.3%; in assay [6], 84.5%. The growth in assay [7] was 108%; in assay [8], 86.3%.

With `CCOC(=O)c1c(C)nn(CC(O)c2ccccc2)c1NC(=O)Nc1cccc(F)c1` (stereo not given), the growth is 81.8% in assay [1]; 96.4% in assay [2]; 86.8% in assay [3]; 82.7% in assay [4]; 81.4% in assay [5]; 84% in assay [6]. In addition, the growth was 94.6% in assay [7] and 82.9% in assay [8].

For the compound `Cc1ccc2[nH]c(=O)c3c(c2c1)OC(N)=C(C#N)C31C(=O)c2cccc3cccc1c23` (stereo not given), the growth in assay [1] is 85.8%; in assay [2], 102%; in assay [3], 97.6%; in assay [4] it was 101%; in assay [5], 88.2%; in assay [6] it was 101%. The growth is 106% in assay [7] and 94.4% in assay [8].

Consider `C=C(CO)[C@@H]1CC[C@]2(COC3CCCCO3)CC[C@]3(C)[C@H](CC[C@@H]4[C@@]5(C)C=C(C=O)C(=O)C(C)(C)[C@@H]5CC[C@]43C)[C@@H]12` (stereo not given in full), for which the growth is -80.3% (active) in assay [1]; -88.6% (active) in assay [2]; -83.9% (active) in assay [3]; -64.6% (active) in assay [4]; -73.2% (active) in assay [5]; -89.3% (active) in assay [6]. Also, the growth in assay [7] was -87.5% (active); in assay [8], -43% (active).

For the compound `O=C(OC[C@@H]1CO1)c1cccc2c(=O)c3ccccc3[nH]c12`, the growth was -9.67% (active) in assay [1]; -31.6% (active) in assay [2]; -81.7% (active) in assay [3]; -24.7% (active) in assay [4]; 0.0356% (active) in assay [5]; 2.66% (active) in assay [6]. The growth in assay [7] was -66.2% (active); in assay [8] it was -65.5% (active).

Take `Cc1cc(N2CCCCC2)nc(N2CCN(CC(=O)Nc3ccc4c(ccn4Cc4ccccc4)c3)CC2)n1`: the growth in assay [1] was 32.8%; in assay [2], 82.7%; in assay [3] it was 77.8%; in assay [4] it was 73.6%; in assay [5], 44.4%; in assay [6], 43.6%. Also, the results for the growth in assay [7] and in assay [8] were 93.3% and 49.1%, respectively.

`Clc1ccc(-c2cn3ccsc3n2)c(Cl)c1Cl`: the growth in assay [1] was 31.7%; in assay [2] it was 86.3%; in assay [3] it was 96.6%; in assay [4] it was 96.8%; in assay [5], 0.866% (active); in assay [6] it was 91.7%. Moreover, the growth was 92.5% in assay [7] and 98.1% in assay [8].

For the compound `C=CC(C)(O)CC/C=C(\CO)C(=O)OC1C(C)OC(O[C@](C)(C=C)CC/C=C(\CO)C(=O)O[C@H]2C[C@@]3(C(=O)OC4OC(CO)C(O)C(O)C4OC4OC(C)C(OC5OC(CO)C(O)C5O)C(OC5OC(CO)C(O)C(O)C5O)C4O)C(CC2(C)C)C2=CCC4[C@@]5(C)CC[C@H](OC6OC(COC7OC(C)C(O)C(O)C7OC7OCC(O)C(O)C7O)C(O)C(O)C6NC(C)=O)C(C)(C)C5CC[C@@]4(C)[C@]2(C)C[C@H]3O)C(O)C1O` (stereo not given in full), the growth in assay [1] was -54% (active); in assay [2], 104%; in assay [3], -80.5% (active); in assay [4] it was -43.2% (active); in assay [5], -50% (active); in assay [6], 6.13% (active). Also, the growth in assay [7] was -90.5% (active); in assay [8] it was -86.7% (active).

Regarding `CCNC(=O)Oc1ccc(/C(=C(/C)Cc2ccc(OC)cc2)c2ccc(OCCN3CCCCCC3)cc2)cc1`, the growth was 35.9% in assay [1]; 89.1% in assay [2]; 81.6% in assay [3]; 70.7% in assay [4]; 22.2% in assay [5]; 56.3% in assay [6]. The figures for the growth in assay [7] and in assay [8] were 63.3% and 53.9%, respectively.

For `C[C@@H]1CC[C@@]2(OC1)O[C@H]1C[C@H]3[C@@H]4CC=C5C[C@@H](O[C@@H]6O[C@H](CO)[C@@H](O[C@@H]7O[C@@H](CO)[C@H](O)[C@H]7O)[C@H](O)[C@H]6O[C@@H]6O[C@@H](C)[C@H](O)[C@@H](O)[C@H]6O)CC[C@]5(C)[C@H]4CC[C@]3(C)[C@H]1[C@@H]2C`, the growth in assay [1] was -22.6% (active); in assay [2], -59.4% (active); in assay [3], -92.8% (active); in assay [4], -86.4% (active); in assay [5], -87.9% (active); in assay [6], -84% (active). Further, the growth in assay [7] was -75.9% (active); in assay [8], -90.6% (active).

For `Cc1cc(F)ccc1S(=O)(=O)Nc1cc(-c2c(O)ccc3ccccc23)c(O)c2ccccc12`, the growth is 7.54% (active) in assay [1]; 30.1% in assay [2]; 28% in assay [3]; 25.8% in assay [4]; 30.1% in assay [5]; 5.49% (active) in assay [6]. Moreover, the growth in assay [7] is -3.54% (active); in assay [8], 3.55% (active).

In the case of `COc1ccc2nc3ccccc3c(NCc3ccc(F)cc3)c2c1`, the growth in assay [1] was 36.5%; in assay [2], 35%; in assay [3] it was 23.9%; in assay [4] it was 14.7%; in assay [5], -27.7% (active); in assay [6] it was 8.89% (active). For the same compound, the growth is -77.6% (active) in assay [7] and 28.7% in assay [8].

On to `C#CC#CC#CC#CC#CC#CC#CC#CC[C@H]1OC[C@@H](COC(=O)O[C@@H](C(=O)O[C@H]2C[C@@]3(O)[C@@H](OC(=O)c4ccccc4)[C@@H]4[C@]5(OC(C)=O)CO[C@@H]5C[C@H](O)[C@@]4(C)C(=O)[C@H](OC(C)=O)C(=C2C)C3(C)C)[C@@H](NC(=O)c2ccccc2)c2ccccc2)O1`, for which the growth in assay [1] is 53.4%; in assay [2] it was 53.2%; in assay [3], -47.8% (active); in assay [4], 42.4%; in assay [5] it was 33.7%; in assay [6], 18%. Further, the growth in assay [7] was 48.3%; in assay [8] it was 16.7%.
